# Measurements published in article PMC11062922 (Nature Chemical Biology, 2023).
# Where two headings read alike, the source gives them in different places.
# Legend:
# Design in all cases: species or system human, MV4-11 + K-562 + COLO205 + SK-N-BE2 + OVCAR-8
# ACVR1 = details: read-out: apparent Kd, n = 1
# ACVR2B = details: read-out: apparent Kd, compound concentrations: 100 nM and 1000 nM (sheet 'Samples'), n = 1
# BCR = details: read-out: apparent Kd; compound concentrations: 100 nM and 1000 nM (sheet 'Samples'), CATDS: 7.0620023573944493E-2; n = 1
# FLT3 = details: read-out: apparent Kd; compound concentrations: 100 nM and 1000 nM (sheet 'Samples'), CATDS: 5.3612696826146597E-2; n = 1
# FLT4 = details: read-out: apparent Kd; compound concentrations: 100 nM and 1000 nM (sheet 'Samples'), CATDS: 5.6175855360763499E-2; n = 1
# FRK = details: read-out: apparent Kd; compound concentrations: 100 nM and 1000 nM (sheet 'Samples'), CATDS: 7.6735011828902105E-2; n = 1
# FYN = details: read-out: apparent Kd; compound concentrations: 100 nM and 1000 nM (sheet 'Samples'), CATDS: 5.82468241174715E-2; n = 1
# GAK = details: read-out: apparent Kd, n = 1
# IRAK3 = details: read-out: apparent Kd; compound concentrations: 100 nM and 1000 nM (sheet 'Samples'), CATDS: 6.2537206863604394E-2; n = 1
# PIP4K2C = details: read-out: apparent Kd; compound concentrations: 100 nM and 1000 nM (sheet 'Samples'), CATDS: 5.2092814624207201E-2; n = 1
# RET = details: read-out: apparent Kd, compound concentrations: 100 nM and 1000 nM (sheet 'Samples'), n = 1
# RIPK2 = details: read-out: apparent Kd, n = 1
# STK11 = details: read-out: apparent Kd; compound concentrations: 100 nM and 1000 nM (sheet 'Samples'), CATDS: 4.7078768974871503E-2; n = 1
# TGFBR2 = details: read-out: apparent Kd, n = 1
# ACVR1B = details: read-out: apparent Kd; compound concentrations:100 nM and 1000 nM (sheet 'Samples'); n = 1
# NQO2 = details: read-out: apparent Kd; compound concentrations:100 nM and 1000 nM (sheet 'Samples'); n = 1
# PRKD2 = details: read-out: apparent Kd; compound concentrations:100 nM and 1000 nM (sheet 'Samples'); n = 1
# PRKD3 = details: read-out: apparent Kd; compound concentrations:100 nM and 1000 nM (sheet 'Samples'); n = 1
# TGFBR1 = details: read-out: apparent Kd; compound concentrations:100 nM and 1000 nM (sheet 'Samples'); n = 1
# TNIK = details: read-out: apparent Kd; compound concentrations:100 nM and 1000 nM (sheet 'Samples'); n = 1
# ZAK = details: read-out: apparent Kd; compound concentrations:100 nM and 1000 nM (sheet 'Samples'); n = 1
# DDR1 = details: read-out: apparent Kd; compound concentrations:100 nM and 1000 nM (sheet 'Samples'); n = 1
# DDX3X;DDX3Y = details: read-out: apparent Kd; compound concentrations:100 nM and 1000 nM (sheet 'Samples'); n = 1
# MAPK10 = details: read-out: apparent Kd; compound concentrations:100 nM and 1000 nM (sheet 'Samples'); n = 1
# MAPK14 = details: read-out: apparent Kd; compound concentrations:100 nM and 1000 nM (sheet 'Samples'); n = 1
# MAPK9 = details: read-out: apparent Kd; compound concentrations:100 nM and 1000 nM (sheet 'Samples'); n = 1
# MAPKAPK2 = details: read-out: apparent Kd; compound concentrations:100 nM and 1000 nM (sheet 'Samples'); n = 1
# NLK = details: read-out: apparent Kd; compound concentrations:100 nM and 1000 nM (sheet 'Samples'); n = 1
# CDK4 = details: read-out: apparent Kd; compound concentrations:100 nM and 1000 nM (sheet 'Samples'); n = 1
# TP53RK = details: read-out: apparent Kd; compound concentrations:100 nM and 1000 nM (sheet 'Samples'); n = 1
# DCTPP1 = details: read-out: apparent Kd; compound concentrations: 100 nM and 1000 nM (sheet 'Samples'), CATDS: 0.10861575043791701; n = 1
# EGFR = details: read-out: apparent Kd; compound concentrations: 100 nM and 1000 nM (sheet 'Samples'), CATDS: 0.49201381458362498; n = 1
# EPHA5 = details: read-out: apparent Kd; compound concentrations: 100 nM and 1000 nM (sheet 'Samples'), CATDS: 0.108805216819128; n = 1
# EPHB4 = details: read-out: apparent Kd; compound concentrations: 100 nM and 1000 nM (sheet 'Samples'), CATDS: 0.19010178021007501; n = 1
# PRKD1 = details: read-out: apparent Kd; compound concentrations: 100 nM and 1000 nM (sheet 'Samples'), CATDS: 0.12094331971113; n = 1
# [1] = compound concentrations:100 nM and 1000 nM (sheet 'Samples')
compound,measurement,setting,value
Cc1ccc(Nc2ccnc(Nc3cccc(C(N)=O)c3)n2)cc1O.Cl [GW575808A],potency estimated from few doses,"ACVR1; compound concentrations: 100 nM and 1000 nM (sheet 'Samples'), CATDS: 7.6276409382360397E-2",534 nM
same,potency estimated from few doses,ACVR2B; CATDS: 0.210677427457096,77 nM
same,potency estimated from few doses,BCR,645 nM
same,potency estimated from few doses,FLT3,1450 nM
same,potency estimated from few doses,FLT4,1240 nM
same,potency estimated from few doses,FRK,526 nM
same,potency estimated from few doses,FYN,1100 nM
same,potency estimated from few doses,"GAK; compound concentrations: 100 nM and 1000 nM (sheet 'Samples'), CATDS: 5.5943535710341101E-2",1250 nM
same,potency estimated from few doses,IRAK3,894 nM
same,potency estimated from few doses,PIP4K2C,1610 nM
same,potency estimated from few doses,RET; CATDS: 7.3825490143618097E-2,578 nM
same,potency estimated from few doses,"RIPK2; compound concentrations: 100 nM and 1000 nM (sheet 'Samples'), CATDS: 0.18233295125810001",96.9 nM
same,potency estimated from few doses,STK11,2430 nM
same,potency estimated from few doses,"TGFBR2; compound concentrations: 100 nM and 1000 nM (sheet 'Samples'), CATDS: 0.25024360667503898",59.4 nM
c1ccc(-c2n[nH]cc2-c2ccnc(-c3ccc(OCCN4CCOCC4)cc3)c2)nc1 [GW695874X],potency estimated from few doses,ACVR1B,51.4 nM
same,potency estimated from few doses,GAK; [1],432 nM
same,potency estimated from few doses,NQO2,256 nM
same,potency estimated from few doses,PRKD2,648 nM
same,potency estimated from few doses,PRKD3,1460 nM
same,potency estimated from few doses,RIPK2; [1],774 nM
same,potency estimated from few doses,TGFBR1,27.7 nM
same,potency estimated from few doses,TGFBR2; [1],758 nM
same,potency estimated from few doses,TNIK,1170 nM
same,potency estimated from few doses,ZAK,2090 nM
CNc1ncc2cc(Oc3ccc(F)cc3F)c(=O)n(C)c2n1 [RO5083957-000],potency estimated from few doses,ACVR1B,853 nM
same,potency estimated from few doses,DDR1,958 nM
same,potency estimated from few doses,DDX3X;DDX3Y,1740 nM
same,potency estimated from few doses,MAPK10,1750 nM
same,potency estimated from few doses,MAPK14,618 nM
same,potency estimated from few doses,MAPK9,1640 nM
same,potency estimated from few doses,MAPKAPK2,843 nM
same,potency estimated from few doses,NLK,1800 nM
CN1C(=O)[C@@H](NC(=O)c2cc(Cc3ccccc3)on2)COc2ccccc21 [GSK481],potency estimated from few doses,ACVR1; [1],1270 nM
same,potency estimated from few doses,CDK4,1980 nM
same,potency estimated from few doses,TP53RK,2040 nM
Nc1nc(-c2cccc(Cl)c2)c(-c2ccc3ncccc3n2)s1 [GW780159X],potency estimated from few doses,ACVR1B,1.63 nM
same,potency estimated from few doses,MAPK14,1440 nM
same,potency estimated from few doses,MAPKAPK2,1000 nM
same,potency estimated from few doses,PRKD2,815 nM
same,potency estimated from few doses,TNIK,2040 nM
COc1cc2ncnc(Nc3cccc(Cl)c3F)c2cc1O[C@H]1CC[C@@]2(CC1)NCCNC2=O [BI00113608],potency estimated from few doses,ACVR2B; CATDS: 0.10934684571165,1660 nM
same,potency estimated from few doses,DCTPP1,1700 nM
same,potency estimated from few doses,EGFR,85.3 nM
same,potency estimated from few doses,EPHA5,1690 nM
same,potency estimated from few doses,EPHB4,421 nM
same,potency estimated from few doses,PRKD1,1220 nM
same,potency estimated from few doses,RET; CATDS: 0.16960231572365,534 nM
